According to PubChem BioAssay (EPA / NIEHS):
Results filed as inconclusive are left out. Active and inactive are the calls of the source. The calls were made as follows, unless noted: active = hit-call score of the fitted dose curve at least 0.9, where 1 is the maximum; inactive = score below 0.9.

Legend:
[1] = BSK_BT_PBMCCytotoxicity: PBMC Cytotoxicity Assessment in the BioMAP Diversity Plus: BT Assay (AID 2284225); details: primary human B cells with PBMC;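 also: PBMC viability measured by Alamar Blue dye reduction fluorescence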
How it was run: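 PBMC (75,000/well) pretreated with compound 1 h, then activated with SEB and TSST-1 (20 ng/mL each final), incubated 90 h; Alamar Blue added 6 h, fluorescence read at 546/580 nm. Fitted relative to DMSO.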

[2] = read-out: Secreted IgG (sIgG), gene 3500; experiment: BSK_BT_sIgG: BioMAP Diversity Plus: BT Assay for Secreted IgG (sIgG) Biomarker Activity (AID 2284226); details: primary human B cells with PBMC
How it was run: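 Read-out: ELISA for secreted IgG after 24 h of chemical exposure in a B cell plus PBMC co-culture. Values reflect upward-direction fitting against DMSO negative controls.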

[3] = BSK_BT_Bcell_Proliferation: Viability Assessment in the BioMAP Diversity Plus: BT Assay for B cell Proliferation (AID 2284227); details: primary human B cells with PBMC
How it was run: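 SRB-based protein staining (0.1% SRB after 10% TCA fixation, 560 nm) quantifies proliferation in human B cells co-cultured with PBMC, 72 h post-dosing, with signal gain scored relative to DMSO negative control.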

[4] = read-out: Interleukin 6 (IL6), IL6 (gene 3569); experiment: BSK_BT_xIL6: BioMAP Diversity Plus: BT Assay for Interleukin 6 (IL6) Biomarker Activity (AID 2284228); details: primary human B cells with PBMC
How it was run: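 IL-6 secretion measured (Luminex xMAP) in human primary B cell + PBMC co-culture at 24 h of chemical exposure; DMSO served as negative control and activity baseline, with curves fitted for increase.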

[5] = read-out: Interleukin 17A (IL17A), IL17A (gene 3605); experiment: BSK_BT_xIL17A: BioMAP Diversity Plus: BT Assay for Interleukin 17A (IL17A) Biomarker Activity (AID 2284229); details: primary human B cells with PBMC
How it was run: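 Human primary B cells plus PBMC, treated 24 h with chemicals; supernatant IL-17A quantified on Luminex xMAP beads. Gain of signal over DMSO control scored as activity.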

[6] = read-out: Tumor necrosis factor (Homo sapiens) (UniProt P01375); experiment: BSK_BT_xTNFa: BioMAP Diversity Plus: BT Assay for Tumor necrosis factor alpha (TNF-alpha) Biomarker Activity (AID 2284230); details: primary human B cells with PBMC
How it was run: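 Compounds were added to a B cell plus PBMC co-culture, and after 24 h secreted TNF-alpha was quantified with Luminex xMAP technology, with responses fitted upward from the DMSO control.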

[7] = read-out: Vascular cell adhesion molecule 1 (VCAM1), VCAM1 (gene 7412); experiment: BSK_MyoF_VCAM1: BioMAP Diversity Plus: MyoF Assay for Vascular cell adhesion molecule 1 (VCAM1) Biomarker Activity (AID 2284231); details: primary human lung fibroblasts
How it was run: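 VCAM-1 levels, lung fibroblasts, ELISA, 24 h exposure, increase scored relative to DMSO.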

[8] = read-out: Collagen I, COL1A1 (gene 1277); experiment: BSK_MyoF_CollagenI: BioMAP Diversity Plus: MyoF Assay for Collagen I Biomarker Activity (AID 2284238); details: primary human lung fibroblasts
How it was run: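 Measured by ELISA: Collagen I from human lung fibroblasts 24 h after compound addition, analysed for signal gain with DMSO as baseline; overt toxicity read from SRB staining of parallel cultures at the same time.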

[9] = read-out: Collagen III, COL3A1 (gene 1281); experiment: BSK_MyoF_CollagenIII: BioMAP Diversity Plus: MyoF Assay for Collagen III Biomarker Activity (AID 2284239); details: primary human lung fibroblasts
How it was run: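 Multiplexed cell assay in lung fibroblasts, harvested at 24 h post-dose. Collagen III detected by ELISA, with positive-direction fitting relative to DMSO vehicle.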

[10] = read-out: Interleukin 17F (IL17F), IL17F (gene 112744); experiment: BSK_BT_xIL17F: BioMAP Diversity Plus: BT Assay for Interleukin 17F (IL17F) Biomarker Activity (AID 2284243); details: primary human B cells with PBMC
How it was run: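 Luminex readout of IL-17F secretion, 24 h; cells: human B cells with PBMC; positive-direction analysis, DMSO control.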

[11] = read-out: Actin alpha 1 (ACTA1), ACTA1 (gene 58); experiment: BSK_MyoF_ACTA1: BioMAP Diversity Plus: MyoF Assay for Actin alpha 1 (ACTA1) Biomarker Activity (AID 2284244); details: primary human lung fibroblasts
How it was run: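 Lung fibroblasts, human primary, 24 h compound exposure → a-SMA ELISA. Positive-direction fit vs DMSO control.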

[12] = TAMU_HCS_1.5hr_SingleDonor1434_Cytotoxicity: Cytotoxicity Assessment using High-content Screening (HCS) Fluorescent Imaging for the Texas A&M University (TAMU) 1.5-hr Human Induced Pluripotent Stem Cell (iPSC)-derived Cardiotoxicity Assay (AID 2284234; active = hit-call score of the fitted dose curve at least 0.9, where 1 is the maximum)
How it was run: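 Human iPSC-derived cardiomyocytes dosed at 0.2, 1, 10, 100 uM final (0.5% DMSO) for 90 min at 37 C. Hoechst 33342-stained nuclei counted by 10x high-content imaging; POD is EC10, a 10% drop in total cell count versus DMSO.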

[13] = TAMU_PeakParms_SingleDonor1434_QT: Texas A&M University (TAMU) 1.5-hr Human Induced Pluripotent Stem Cell (iPSC)-derived Cardiomyocytes Calcium (Ca+2) Flux Assay for Cardiotoxicity: QT (decay-rise ratio) (AID 2284235; active = hit-call score of the fitted dose curve at least 0.9, where 1 is the maximum)
How it was run: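 iPSC-derived cardiomyocytes (single donor 1434) dosed at 0.2, 1, 10, 100 uM final in 0.5% DMSO, 90 min at 37C. Ca2+ flux fluorescence decay/rise ratio; EC05 (5% increase versus DMSO) as POD, excluding beat-arrest and severe-notch data.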

Measured: AC50

Chain of Tumor necrosis factor (Homo sapiens) (P01375 whole entry, looked up): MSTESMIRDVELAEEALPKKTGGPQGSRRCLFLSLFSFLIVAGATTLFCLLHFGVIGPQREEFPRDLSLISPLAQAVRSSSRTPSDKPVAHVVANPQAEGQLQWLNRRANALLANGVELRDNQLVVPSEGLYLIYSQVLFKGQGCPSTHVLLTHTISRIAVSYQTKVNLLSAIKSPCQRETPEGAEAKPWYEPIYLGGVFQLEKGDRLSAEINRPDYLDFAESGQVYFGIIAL

CN(C)[C@@H]1C(=O)C(C(N)=O)=C(O)[C@@]2(O)C(=O)C3=C(O)c4c(O)cccc4[C@@](C)(O)[C@H]3[C@H](O)[C@@H]12
not listed: [12] | [13]
inactive: all other assays above

O=[N+]([O-])c1cc(C(F)(F)F)c(Cl)c([N+](=O)[O-])c1Nc1ncc(C(F)(F)F)cc1Cl
active: [1] 4.22 µM | [2] 0.282 µM | [3] 2.57 µM | [4] 3.72 µM | [5] 0.73 µM | [6] 3.97 µM | [7] 2.53 µM | [8] 2.52 µM | [9] 2.72 µM | [10] 1.35 µM | [11] 2.27 µM

C=C(C)[C@H]1Cc2c(ccc3c2O[C@@H]2COc4cc(OC)c(OC)cc4[C@@H]2C3=O)O1
inactive: [13]
active: [12] 0.01 µM

CCOP(=S)(OCC)Oc1ccc([N+](=O)[O-])cc1
inactive: [12] | [13]
